From PubChem BioAssay
Cruzain inh Det: blocks cruzain activity in presence of Triton detergent | P25779 | purified cruzain, Z-FR-AMC fluorescence, 0.01% Triton | Potency, µM, inactives show max response, negative = inhibition, usual class: inhibitors | hit rate 0.43% among 200,000;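 also: plate controls were neutral wells for no effect and buffer without enzyme for full effect; nearly all actives have a fitted effect of over 40% in size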
Target sequence (P25779 123-467 limits assumed): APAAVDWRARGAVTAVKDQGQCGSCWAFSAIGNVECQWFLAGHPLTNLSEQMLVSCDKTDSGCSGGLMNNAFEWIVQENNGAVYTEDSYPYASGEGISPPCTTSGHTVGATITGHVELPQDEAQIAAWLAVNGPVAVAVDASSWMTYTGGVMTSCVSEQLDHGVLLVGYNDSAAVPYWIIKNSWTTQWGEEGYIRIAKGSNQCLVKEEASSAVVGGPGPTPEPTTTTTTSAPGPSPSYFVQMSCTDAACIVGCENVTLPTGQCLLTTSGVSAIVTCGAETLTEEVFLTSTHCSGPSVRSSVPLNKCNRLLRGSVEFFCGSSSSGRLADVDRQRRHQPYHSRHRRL
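Detergent-containing run (0.01% Triton X-100) in acetate buffer pH 5.5 with 5 mM DTT: enzyme at 1.5 nM final, 15 min compound preincubation at room temperature, then 2 uM Z-FR-AMC substrate. Activity taken as 60 s fluorescence increase at 360/450 nm.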
Cruzain noTriton: cruzain (T. cruzi) inhibition without detergent; hit rate 2.3% among 200,000; AID 1476; Potency, µM, inactives show max response, negative = inhibition, usual class: inhibitors; purified cruzain, Z-FR-AMC fluorescence, no detergent; P25779;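 also: plate controls were enzyme without inhibitor for no effect and buffer without enzyme for full effect; nearly all actives have a fitted effect of over 40% in size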
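Purified cruzain at 1.5 nM, pre-incubated 15 min with compound at room temperature in 100 mM sodium acetate pH 5.5, 5 mM DTT, 0.00005% Triton X-100. Reaction started with 2 uM Z-FR-AMC; AMC fluorescence increase over 60 s gives rate.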
Numbers without * were called inactive; ? = inconclusive; ! = not confirmed by another sample. Shown are actives, neighbours in structure and some others; about 2.5% of the full set was active somewhere. Calls follow the shape of the dose curve; as a rule, active = well fitted curve in the direction sought with a large enough effect; inconclusive = small, poorly fitted or top-dose-only effect, or another doubt; inactive = no such curve, though single readings can be large; an effect the other way counts as inactive or inconclusive. Potency is read from the fitted curve at half-maximal effect.

SMILES | Cruzain inh Det | Cruzain noTriton
CC(=O)c1cccc(NC(=O)c2nc3ccccc3nc2N2CCCCC2)c1 | -4% | 14%
COc1ccc(-c2nc(-c3ccccc3)c(Nc3c(C)cccc3C)o2)cc1 | 2% | -6%
CC(C)(C)Nc1nc(N2CCCC2)nc(N2CCCC2)n1 | 3% | 9%
CCn1nc(C)c2c(-c3ccccc3)cc(=O)n(C(C)C(=O)NCCc3ccccc3)c21 (stereo unspecified) | -8% | ?
CCN(C(=O)c1cc(S(=O)(=O)N2CCc3ccccc32)cn1C)c1cccc(C)c1 | -4% | -6%
COc1ccc(-c2cc(C(=O)Nc3ccccc3SC)no2)cc1 | 4% | 5µM*
COc1cc2c(cc1NC(=O)COc1ccc3ccccc3c1)oc1ccccc12 | -6% | 10µM*
Cc1ccc2c(=O)cc(C(=O)Nc3c(C)n(C)n(-c4ccccc4)c3=O)oc2c1 | -3% | -12%
CCOC(=O)c1sc(NC(=O)c2cc(-c3ccccc3C)nc3ccccc23)c(C#N)c1C | -1% | 10µM*
C=CCSc1nnc2c(n1)OC=Nc1ccc(Br)cc1-2 | -5% | 25µM*
O=C(Nc1ccc(-c2cc(C(F)(F)F)nn2-c2ccccc2)cc1)c1cccc(F)c1 | -6% | 20µM*
C=CCn1c(SCC(=O)Nc2nccs2)nnc1-c1cc2cccc(OC)c2o1 | 5% | 25µM*
COc1ccc(Cl)cc1-c1nc(-c2ccc(Br)o2)no1 | 10% | 7.9µM*
COc1ccc(Cc2nnc(NC(=O)c3ccc(Cl)c([N+](=O)[O-])c3)s2)cc1 | 7% | 16µM*
CCc1cc2cc3c(cc2nc1SCC(=O)Nc1nnc(C)s1)OCCO3 | 3% | ?
CC(=O)c1cccc(NC(=O)c2cc(-c3ccc4c(c3)OCCO4)on2)c1 | 0% | -2%
O=C(O)CSc1nnc(-c2cccs2)n1-c1ccc(Cl)cc1 | -2% | -8%
Cn1c2ccc(F)cc2c2nnc(SCCN3CCCCC3)nc21 | 14µM* | 13µM*
Cc1cc(-c2ccc(C)c(S(=O)(=O)Nc3cccc(C#N)c3)c2)on1 | -4% | -18%
O=C(Nc1cccc(-c2nc3ccccc3o2)c1)c1ccc(-c2ccc(Br)cc2)o1 | -2% | ?
COc1ccc(C(=O)[C@H](Br)[C@H](Br)C(=O)O)cc1 | -10% | -23%
CC(C)c1ccc(C2CC(=O)N3CN(C)CSC3=C2C#N)cc1 (stereo unspecified) | 1% | -4%
COc1ccccc1NC(=O)C1=C(C)NC(SCC(=O)c2ccc(C)cc2)=C(C#N)C1c1ccco1 (stereo unspecified) | -10% | 13µM*
Cc1ccccc1Nc1nc(-c2sc(NC(=O)c3cccc(Cl)c3)nc2C)cs1 | 2% | 6.3µM*
Cc1ccc(CSc2ccc3nnc(CCNS(=O)(=O)c4ccc(C)cc4)n3n2)cc1 | -7% | ?
SMILES | Cruzain inh Det | Cruzain noTriton
COc1ccc(-c2onc(C)c2C)cc1S(=O)(=O)NCC1CCN(Cc2cc(C)ccc2C)CC1 | 2% | 3%
Cc1ccc(NC(=O)N2CCC3(CC2)Oc2ccccc2C(=O)N3Cc2ccc(F)cc2)cc1 | -5% | ?
Cc1c(C)c2c(c(C)c1O)CCC(C)(COc1ccc(Cc3sc(=O)[nH]c3O)cc1)O2 (stereo unspecified) | 3% | -20%
COc1cccc(/C=C/c2nc(C#N)c(N3CCC(C(N)=O)CC3)o2)c1 | 28µM* | ?
Cc1cccc2c1-c1sc(C(=O)N3CCN(c4ccccc4)CC3)cc1CO2 | -6% | -30%
COc1ccc(OCc2nc3c4c(-c5ccc(OC)cc5)c(-c5ccc(OC)cc5)oc4ncn3n2)cc1 | -1% | -7%
Cc1ccc(Nc2sc(C(=O)c3ccc(F)cc3)c(N)c2S(=O)(=O)c2ccc(C)cc2)cc1 | 2% | ?
CN(C)S(=O)(=O)c1cccc(C(=O)N2CCc3ccccc32)c1 | 0% | -7%
CN(C)c1ccc(NC(=O)CSc2nc3ccccc3c(=O)n2C2CCCCC2)cc1 | -1% | 13µM*
Clc1ccc(CSCc2ccc(Cl)cc2Cl)c(Cl)c1 | 1% | -4%
Cc1cc(NC(=O)CCNS(=O)(=O)c2ccc3c(c2)CCCC(=O)N3)ccc1Br | 0% | -1%
C=CCN(CC=C)S(=O)(=O)c1ccc(NC(=S)NC(=O)c2ccc(-c3ccccc3)cc2)cc1 | 1% | -8%
COc1ccccc1Nc1sc(C(=O)c2ccc(C)cc2C)c(N)c1S(=O)(=O)c1ccccc1 | -1% | 7.9µM*
O=C(NCC(c1ccc2c(c1)OCO2)N1CCOCC1)c1cccc(Cl)c1 (stereo unspecified) | -4% | 2%
O=c1c(-c2cccs2)nc2cnc(Oc3ccccc3)nc2n1Cc1cccs1 | -1% | ?
CC(C)[C@H](NC(=O)OCc1ccccc1)C(=O)N[C@H](C=O)Cc1ccccc1 | 0.032µM* | 0.032µM*
O=C(/C=C/c1cccs1)c1ccc(NC(=O)c2cccc(Br)c2)cc1 | 1% | 16µM*
Cc1ccc2[nH]c3c(NCc4ccco4)ncnc3c2c1 | -27% | -23%
COCCN1CCn2c(nc3cc(NC(=O)c4cccs4)ccc32)C1 | 5% | 3%
NC(=O)CC[C@H](NC(=O)c1ccc(F)cc1)C(=O)OCC(=O)Nc1ccc(N2CCOCC2)cc1 | 25µM* | ?
O=C(COc1cc(O)c2c(=O)cc(-c3ccccc3)oc2c1)c1ccc(F)cc1 | -4% | 13µM*
O=C(COc1ccc(Br)cc1Br)NC(=S)Nc1cccc(CO)c1 | -9% | ?
O=c1oc(Nc2cccc(F)c2)nc2ccccc12 | -3% | -7%
C=C[C@]1(C)Cc2occ(C)c2C[C@H]1C(=C)C(=O)O | 0% | -4%
Cc1ccc(NC(=O)C(C)OC(=O)c2ccc(NS(=O)(=O)c3ccc(F)c(F)c3)cc2)cc1 (stereo unspecified) | -10% | -23%
SMILES | Cruzain inh Det | Cruzain noTriton
CC(C)c1cc(-c2nc(-c3ccc(Cl)cc3)no2)n[nH]1 | -12% | 10%
COC(=O)NC(CCc1ccccc1)C(C(C)=O)C(=O)OC (stereo unspecified) | -2% | -3%
Cc1cc(C)c(S(=O)(=O)NCCc2sc3nc(-c4ccc(F)cc4)nn3c2C)c(C)c1 | -7% | 28%
CC(=O)c1cccc(NC(=O)C(OC(=O)c2ccccc2NS(=O)(=O)c2cccs2)c2ccccc2)c1 (stereo unspecified) | -3% | 7.9µM*
CNC(=S)N/N=C/c1cn(Cc2ccc(F)cc2)c2ccccc12 | -13% | ?
CCOC(=O)CC(=O)CSc1nc(N)c(C#N)c(-c2ccc(Cl)cc2)c1C#N | -2% | 32µM*
Cc1cccc(N2CCN(C(=O)c3c4c(nc5ccccc35)C(=O)N(C3CCCCC3)C4)CC2)c1C | -3% | 1%
COc1cc(C2c3c(-c4ccccc4O)n[nH]c3C(=O)N2Cc2ccco2)ccc1OCC(C)C (stereo unspecified) | -15% | ?
